Source: PubChem
This is a sample that favours compounds with a hit; in the whole collection about 2.6% have one here.
Cruzain inh noDet: qHTS Assay for Promiscuous and Specific Inhibitors of Cruzain (without detergent); 200,000 compounds, 2.3% hits; Cruzipain (Trypanosoma cruzi), P25779; AID 1476, 2009; purified cruzain, Z-FR-AMC fluorescence, no detergent; Potency, µM, for inactives: max response, negative = inhibition, actives largely listed as inhibitors;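 note: plate controls were enzyme without inhibitor for no effect and buffer without enzyme for full effect; nearly all actives have a fitted effect of over 40% in size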
Target sequence (P25779 123-467 limits assumed): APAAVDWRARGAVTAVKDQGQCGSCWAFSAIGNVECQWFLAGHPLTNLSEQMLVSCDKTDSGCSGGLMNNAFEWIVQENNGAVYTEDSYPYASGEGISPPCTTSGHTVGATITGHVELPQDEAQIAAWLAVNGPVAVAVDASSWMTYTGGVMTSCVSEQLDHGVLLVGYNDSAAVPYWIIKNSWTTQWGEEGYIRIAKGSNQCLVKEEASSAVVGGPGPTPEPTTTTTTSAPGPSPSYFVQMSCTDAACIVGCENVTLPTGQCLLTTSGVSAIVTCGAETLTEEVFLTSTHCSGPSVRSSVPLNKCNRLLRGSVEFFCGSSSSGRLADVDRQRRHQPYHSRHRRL
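Purified cruzain at 1.5 nM, pre-incubated 15 min with compound at room temperature in 100 mM sodium acetate pH 5.5, 5 mM DTT, 0.00005% Triton X-100. Reaction started with 2 uM Z-FR-AMC; AMC fluorescence increase over 60 s gives rate.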
Cruzain Triton: qHTS Assay for Promiscuous and Specific Inhibitors of Cruzain (with detergent); Cruzipain (Trypanosoma cruzi), P25779; purified cruzain, Z-FR-AMC fluorescence, 0.01% Triton; Potency, µM, for inactives: max response, negative = inhibition, actives largely listed as inhibitors; 200,000 compounds, 0.43% hits; AID 1478, 2009;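 note: plate controls were neutral wells for no effect and buffer without enzyme for full effect; nearly all actives have a fitted effect of over 40% in size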
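Enzyme 1.5 nM, Z-FR-AMC 2 uM, NaOAc 100 mM pH 5.5, DTT 5 mM, Triton X-100 0.01%; 15 min RT compound preincubation; kinetic ex360/em450, 60 s delta.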
An asterisk follows results filed as active; ? = inconclusive. Calls come from the whole dose curve; as a rule, active = well fitted curve in the direction sought with a large enough effect; inconclusive = small, poorly fitted or top-dose-only effect, or another doubt; inactive = no such curve, though single readings can be large; an effect the other way counts as inactive or inconclusive. Potency is the fitted concentration of half-maximal effect.

SMILES	Cruzain inh noDet	Cruzain Triton
Cc1c(Cl)cccc1NC(=O)CSc1ncc2c(n1)-c1ccccc1N(C)S2(=O)=O	9%	-2%
CSc1cccc(NC(=O)Cn2c(=O)n(Cc3ccccc3)c(=O)c3sc4ccccc4c32)c1	-3%	1%
COc1ccc(OC)c(N2Cc3cc(C)c(C)cc3C2)c1	16µM*	1%
Cc1ccccc1OCC(=O)Nc1ccc(-c2nc3ccccc3o2)cc1	8%	0%
COc1ccc2c(c1)Cc1sc(NC(=O)c3cccc(Cl)c3)nc1-2	9%	0%
Cc1ccc(OCC(=O)NC(=S)Nc2ccc(Br)c(C)n2)cc1	16µM*	4%
CCc1cc(=O)[nH]c(SCc2nc(-c3ccc(C(F)(F)F)cc3)no2)n1	12%	1%
Cc1c(NC(=O)c2ccccc2)cc(C(C)C)c(O)c1S(=O)(=O)c1ccc(Cl)cc1	?	-2%
O=C(NCCc1cccs1)C12CN(Cc3ccccc3)CC1C(c1cccc([N+](=O)[O-])c1)=NO2 (stereo unspecified)	13µM*	3%
COc1ccccc1NC(=O)C1CCC(CNS(=O)(=O)c2ccc3c(c2)CC(C)N3C(C)=O)CC1 (stereo unspecified)	?	-1%
Cc1ccc(NC(=O)C2CCN(C(=O)c3sc4nc[nH]c(=O)c4c3C)CC2)cc1F	3%	-3%
C/C(=N/NC(=O)CSCc1ccc(Cl)cc1)c1cccc(NC(=O)c2ccccc2)c1	?	-4%
CCCCOC(=O)CCn1[nH]c(=O)c2ccccc2c1=O	-5%	-3%
CCc1nc(SCc2cc(=O)c3cc(F)ccc3[nH]2)n[nH]1	-4%	-1%
Cc1ccc(NC(=O)c2cccc(NC(=O)/C=C/c3ccco3)c2)cc1C	-10%	-9%
O=C(Nc1cc(C(F)(F)F)ccc1Cl)c1cc(-c2ccc3c(c2)OCCO3)on1	3%	0%
Cc1ccc(N2C(=O)[C@@H]3[C@H](C2=O)[C@H]2C=C(C(=O)c4ccccc4)C=CN2[C@@H]3C(=O)c2ccc(Cl)cc2)cc1	3.2µM*	-1%
C=Cc1cccc(C)c1	-8%	2%
O=C1c2ccccc2C(=O)N1OS(=O)(=O)c1ccccc1	7.9µM*	?
CCc1ccc(CN(Cc2ccco2)C(=O)c2cc(-c3ccc(Cl)cc3)on2)cc1	-2%	-1%
COc1cccc(N2CC(NC(=O)COc3ccc4ccccc4c3)CC2=O)c1 (stereo unspecified)	14%	-5%
Cc1cc(C)c2[nH]c(=O)c(CN(Cc3cccs3)C(=S)NCc3ccco3)cc2c1	?	-3%
COc1ccccc1CNC(=O)c1ccc2[nH]c(C)c(C)c2c1	-13%	-5%
Cc1cccc(-c2noc(-c3ccc(NC4CCCC4)c([N+](=O)[O-])c3)n2)c1	0%	-7%
CCOC(=O)c1cc(-c2ccccc2)n(-c2cccc(C(=O)Nc3cccc(C(C)=O)c3)c2)c1C	?	-1%
SMILES	Cruzain inh noDet	Cruzain Triton
Cc1csc2nc(COC(=O)c3ccc(F)cc3)cc(=O)n12	-12%	-7%
N#C/C(=C\c1ccc(OC(=O)c2ccc(Cl)s2)cc1)c1nc2ccccc2[nH]1	4µM*	-25%
Cc1ccc(Cl)cc1N1CCN(C(=O)Cn2cnc3sc(C)c(S(=O)(=O)N4CCC(C)CC4)c3c2=O)CC1	8%	-1%
Cc1nc(N)sc1-c1csc(Nc2ccccn2)n1	13µM*	?
CC(CNC(=O)c1sc2ncccc2c1-n1cccc1)c1ccccc1 (stereo unspecified)	1%	-8%
Oc1ccc(Cl)cc1-c1cc(-c2ccccc2)n[nH]1	-10%	-13%
CC(C)c1ccc(NC(=O)c2ccc(F)c(S(=O)(=O)N3CCCC3)c2)cc1	4%	1%
CCCn1c(Nc2nc3ccccc3n2C)nc2ccccc21	20µM*	0%
O=c1n(Cc2ccc(Cl)cc2)c2sc3c(c2c2ncnn12)CCCC3	25µM*	-13%
COC(=O)Cc1c(C)c2ccc(OCC(C)=O)c(C)c2oc1=O	13%	-7%
COc1ccc(S(=O)(=O)c2c(C(=O)c3ccc(C)c(C)c3)cnc3ccc(C)cc23)cc1	13µM*	-5%
CC1=C(C(=O)Nc2ccc(C)cc2C)C(c2cccs2)n2nc(SCc3ccc(Cl)cc3)nc2N1 (stereo unspecified)	3%	0%
Cc1ccc2nc(SCc3nnc(-c4ccccc4Br)o3)[nH]c2c1	20µM*	-30%
O=C(Cc1ccc(Cl)cc1)Nc1ccc(N2CCCC2)cc1	6.3µM*	3%
Cc1ccc(O)c(NC(=O)c2cc3nc4c(c(C(F)(F)F)n3n2)CCc2ccccc2-4)c1	10µM*	-2%
Cc1ccccc1OCC(=O)Nc1ccc2c(c1)Cc1ccccc1-2	?	1%
CCS(=O)(=O)c1c(Nc2cc(C)ccc2C)sc(C(=O)c2ccccc2)c1N	-9%	-8%
O=C(Nc1cccc(Cl)c1)c1c(O)c2c(n(Cc3ccco3)c1=O)CCCC2	7.9µM*	-2%
Cc1cc(C(=O)Cn2nc(C(=O)O)c3ccccc3c2=O)c(C)n1-c1ccccc1	25µM*	-9%
O=C(CN1C(=O)CCc2cc(S(=O)(=O)N3CCOCC3)ccc21)NCc1ccccc1Cl	-6%	-1%
Cc1cc(C)cc(C(=O)n2nc(C)c(S(=O)(=O)N3CCCCCC3)c2C)c1	-6%	-1%
COc1cccc(Cn2c(=O)cc(C)c3c(C)nn(-c4ccc(C)cc4)c32)c1	-7%	-1%
CCc1c(C)nc2nncn2c1NCc1ccc(Cl)cc1	5%	-4%
OC(CNCC1CCCO1)Cn1c2ccc(Cl)cc2c2cc(Cl)ccc21 (stereo unspecified)	?	-4%
O=C(COc1ccc(Cl)cc1)Nc1ccccc1C(=O)OCc1cc(=O)n2ccsc2n1	0%	0%
SMILES	Cruzain inh noDet	Cruzain Triton
COc1cc(NC(=O)NCCn2nnc3cc(S(=O)(=O)N(C)C)ccc32)cc(OC)c1OC	11%	2%
CCOC(=O)C1=C(C)NC(=S)NC1c1ccc(-c2ccc(Cl)cc2)o1 (stereo unspecified)	?	-4%
O=c1c2ccccc2nc(SCc2nnc(-c3ccccc3Br)o2)n1-c1ccccc1	32µM*	-1%
O=C(Nc1ccccc1NC(=O)c1ccco1)c1ccco1	6%	0%
CCN(CC)Cc1c(O)ccc2c(C)c(CC(=O)OC)c(=O)oc12	?	25µM*
COc1ccc2c(c1)C(c1ccccc1C)CC(=O)O2 (stereo unspecified)	-3%	1%
Cc1cc(C)cc(-n2ccn(CC(=O)NCCc3ccccc3)c(=O)c2=O)c1	-7%	-4%
Cc1cc(NC(=O)COC(=O)c2cc3c(s2)CCC(C)C3)no1 (stereo unspecified)	32µM*	2%
COc1cccc(Nc2ncc3nc(CCc4ccccc4)c(=O)n(Cc4cccs4)c3n2)c1	4µM*	3%
COc1ccc2cc(C(C)CO)ccc2c1 (stereo unspecified)	3%	-1%
COc1ccc2cc(C(=O)N/N=C/c3sc4ccccc4c3O)ccc2c1	?	28µM*
